# Shown are actives, neighbours in structure and some others; about 12% of the full set was active somewhere.
# Pf growth 48h – Primary qHTS for delayed death inhibitors of the malarial parasite plastid, 48 hour incubation | 5.9% of 310,000 active | AID 504832, 2011 | Potency, µM (titrated, usually from 28.7 µM), without a hit: top-dose activity change, negative = inhibition, hits mostly inhibitors | P. falciparum luciferase growth in erythrocytes, 48 h; also: % is scaled to controls: 0 for no effect and ±100 for the full control effect
#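 Luciferase-expressing P. falciparum in infected erythrocytes (2% hematocrit, 0.1% parasitemia final) in RPMI 1640/0.5% Albumax were exposed to compound for 48 hours at 37 C, 5% CO2; growth read as luminescence.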
# Sm TGR block – qHTS Assay for the Inhibitors of Schistosoma Mansoni Peroxiredoxins; 3% of 360,000 active; Schistosoma mansoni thioredoxin glutathione reductase (TGR), Q962Y6; purified TGR, DTNB reduction, TNB absorbance 405 nm; Potency, µM (highest dose often 114 µM), inactives show at the top dose activity change, negative = inhibition, most hits filed as inhibitors; AID 485364, 2010; also: % is scaled to controls: 0 for no effect and ±100 for the full control effect; nearly all actives have a fitted effect of over 60% in size
#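 First, TGR (20 nM dispensed) and NADPH were mixed with compound. Second, a 15 min room-temperature incubation followed. Third, further NADPH and then DTNB were added to start the reaction. Finally, TNB absorbance was monitored kinetically.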
# AmpC no deterg – qHTS Inhibitors of AmpC Beta-Lactamase (assay without detergent); P00811; AmpC nitrocefin hydrolysis, absorbance 480 nm, 0.0001% Triton; Potency, µM (series often up to 57.1 µM), for the others: at the highest dose activity change, negative = inhibition, hits mostly inhibitors; 0.52% of 330,000 active;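 also: plate controls were no compound for no effect and no enzyme for full effect; nearly all actives have a fitted effect of over 20% in size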
# Target sequence (P00811 whole entry, looked up): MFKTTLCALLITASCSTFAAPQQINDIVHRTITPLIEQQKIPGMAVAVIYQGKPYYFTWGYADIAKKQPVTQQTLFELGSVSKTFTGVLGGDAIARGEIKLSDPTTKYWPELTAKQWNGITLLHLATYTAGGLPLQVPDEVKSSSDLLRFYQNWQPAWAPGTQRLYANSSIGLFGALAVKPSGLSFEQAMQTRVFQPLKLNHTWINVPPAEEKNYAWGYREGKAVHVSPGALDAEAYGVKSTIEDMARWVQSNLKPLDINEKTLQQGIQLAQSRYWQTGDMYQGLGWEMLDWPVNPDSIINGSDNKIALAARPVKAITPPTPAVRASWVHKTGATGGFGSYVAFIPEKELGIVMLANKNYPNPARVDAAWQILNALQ
#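 AmpC (5.3 nM in the dispensed reagent) in 20 mM phosphate pH 7.0 with 0.01% (detergent screen) or 0.0001% Triton X-100 was preincubated with compounds for 15 min at room temperature. Nitrocefin was then added from an 800 uM solution, and hydrolysis was followed at 480 nm.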
# AmpC inh detg – qHTS Inhibitors of AmpC Beta-Lactamase (assay with detergent); P00811; AmpC hydrolysis of nitrocefin, absorbance 480 nm, 0.01% Triton; Potency, µM (top dose mostly 114 µM), for the others: top-dose activity change, negative = inhibition, usual class: inhibitors; 0.041% of 370,000 active; AID 485294, 2010;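 also: 0% = no-compound wells and -100% = no-enzyme wells; nearly all actives have a fitted effect of over 25% in size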
#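 AmpC (5.3 nM in the dispensed reagent) in 20 mM phosphate pH 7.0 with 0.01% (detergent screen) or 0.0001% Triton X-100 was preincubated with compounds for 15 min at room temperature. Nitrocefin was then added from an 800 uM solution, and hydrolysis was followed at 480 nm.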
# Pf growth 96h – Primary qHTS for delayed death inhibitors of the malarial parasite plastid, 96 hour incubation | P. falciparum luciferase reporter growth, 96 h | Potency, µM (series often up to 28.7 µM), for inactives: at the top dose activity change, negative = inhibition, actives largely listed as inhibitors | 6.9% of 320,000 active; also: % is scaled to controls: 0 for no effect and ±100 for the full control effect
#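 Parasite growth measured via integrated firefly luciferase reporter in P. falciparum. Infected erythrocytes at 2% hematocrit, 0.05% parasitemia final were treated 96 hours at 37 C under 5% CO2, and luminescence was read.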
# SARS PLP yeast – qHTS of Yeast-based Assay for SARS-CoV PLP; Potency, µM (top dose mostly 32.9 µM), without a hit: at the highest dose activity, positive = growth rescue, hits mostly activators; 0.19% of 330,000 active; S. cerevisiae expressing SARS-CoV PLpro, growth rescue; calls by dose curve; also: 0% is about no effect; nearly all actives have a fitted effect of over 55% in size
# * hit, by the source's call; ? = inconclusive; . = no result given; [ ] = remark or other dose. Unless noted, calls follow the shape of the dose curve; as a rule, active = well fitted curve in the direction sought with a large enough effect; inconclusive = small, poorly fitted or top-dose-only effect, or another doubt; inactive = no such curve, though single readings can be large; an effect the other way counts as inactive or inconclusive. Potency is read from the fitted curve at half-maximal effect.
SMILES,Pf growth 48h,Sm TGR block,AmpC no deterg,AmpC inh detg,Pf growth 96h,SARS PLP yeast
CCOc1ncccc1C(=O)Nc1ccc(S(=O)(=O)N2CC(C)CC(C)C2)cc1 (centres undefined),.,.,-27%,.,.,2%
Cc1cc(-c2csc3ncnc(N4CCN(C)CC4)c23)cc(C)c1C,-15%,1%,103%,?,?,-2%
CC(=O)N1CCN(c2nnc(-c3ccccc3)c3ccccc23)CC1,.,4%,-7%,-13%,-11%,1%
CC(C)(C)C(=O)Nc1ccc(N2CCCC2)cc1,?,0%,13%,-9%,?,-2%
COc1ccc(/C=C(\C#N)C(=O)Nc2cc(S(=O)(=O)N3CCCCC3)ccc2N2CCCCC2)cc1,?,-2%,?,-10%,8.3µM*,-11%
Cc1cc(CC(C)C)n(-c2nc3ccccc3c(=O)n2OCc2ccccc2)n1,?,5%,13%,?,12µM*,-16%
CCOc1ccc(CCNC(=O)Cn2nc(C)n3c(cc4occc43)c2=O)cc1OCC,.,-3%,.,21%,.,.
COc1ccc(C2CCCN2C(=S)Nc2cccc(C)c2)cc1OC (centres undefined),12µM*,4%,-10%,-2%,?,-5%
CCN(CC)Cc1nc2c(c(=O)[nH]1)C(CC)(CC)Cc1ccccc1-2,9.3µM*,-18%,-5%,-5%,-140%,-3%
COc1ccccc1NC(=O)C(Cc1ccccc1)NS(=O)(=O)c1ccc2c(c1)CCN2C(C)=O (centres undefined),.,-4%,.,2%,.,.
Cn1c(CN2CCN(C(=O)c3ccc(F)cc3)CC2)nc2cc([N+](=O)[O-])ccc21,?,-5%,41%,-4%,13µM*,8%
Cc1ccc(-n2nc3c(c2NC(=O)C(C)(C)C)CSC3)c(C)c1,4%,?,-34%,0%,.,0%
O=[N+]([O-])c1ccccc1S(=O)(=O)N1CCCC(C(F)(F)F)C1 (centres undefined),8%,-7%,-10%,-3%,0.83µM*,4%
Cc1ccn2c(=O)c(C(=O)NC3CCCCC3C)c(O)nc2c1 (centres undefined),2.3µM*,-5%,-10%,-8%,?,-1%
CCNc1nc(NCC)n2c(SCC(=O)Nc3ccc(C)c(C)c3)nnc2n1,9.3µM*,-1%,-14%,2%,-33%,9%
COc1ccc(N(CC(=O)NCCSCc2c(F)cccc2Cl)S(C)(=O)=O)cc1OC,-16%,-6%,-2%,2%,.,2%
Cc1ccc(N(C(=O)CNC(=O)c2ccco2)C(C(=O)NC2CCCC2)c2cccnc2)cc1 (centres undefined),17%,4%,-4%,1%,33%,-5%
CN1CCN(c2nc3c(c(=O)n(C)c(=O)n3C)n2Cc2cccc3ccccc23)CC1,10µM*,22%,186%,1%,.,1%
S=c1nc2ccccc2c2nc(-c3ccccc3Cl)[nH]n12,1.5µM*,2%,-34%,-3%,1.7µM*,2%
COc1cc(O)c(C(CCN2CCCC(C)C2)c2ccc(N(C)C)cc2)c(OC)c1 (centres undefined),0.74µM*,-21%,8%,-1%,0.47µM*,0%
COc1cccc(NC(=O)CN(C)CC(=O)Nc2ccc(C)c([N+](=O)[O-])c2)c1,-2%,11%,123%,0%,0%,1%
Cc1cccc(NC(=O)C2CCCN(S(=O)(=O)c3c(C)noc3/C=C/N(C)C)C2)c1C (centres undefined),.,-3%,.,-4%,.,.
CCc1ccc(CNC(=O)c2cnc3sc(N4CCCCC4)nn3c2=O)cc1,.,2%,.,2%,.,.
CCOC(=O)N1CCC(NC(=O)c2cnn(-c3ccc(OC)cc3)c2C2CCN(C(=O)OC(C)(C)C)CC2)CC1,.,-9%,.,-12%,.,.
Cc1ccc(C(=O)Nc2cccc(-c3cn4ccccc4n3)c2)cc1,46%,2%,-56%,4%,13µM*,-5%
SMILES,Pf growth 48h,Sm TGR block,AmpC no deterg,AmpC inh detg,Pf growth 96h,SARS PLP yeast
COC(=O)CCC(=O)OC1(C)C(=O)C2=COC(c3ccc(OC)cc3)=CC2=C(Br)C1=O (centres undefined),43%,7.9µM*,-28%,-1%,62%,-3%
COc1ccc(CCNC(=O)C(=O)NCC(c2cccs2)S(=O)(=O)c2cccs2)cc1 (centres undefined),.,28µM*,.,2%,.,.
COc1ccc(Cl)cc1NC(=O)Cc1coc2c(C)c(C)ccc12,.,3%,.,3%,.,.
Cc1ccn2c(=O)c(C(=O)NCCCN3CCCCC3C)c(O)nc2c1 (centres undefined),-12%,2%,-22%,?,?,-3%
CCOC(=O)C1CCN(C(=O)CCCCn2c(=O)[nH]c3ccccc3c2=O)CC1,-30%,-8%,-8%,0%,67%,1%
CCN1CCN(C(=O)CS(=O)(=O)Cc2nc(-c3ccc(C)cc3)oc2C)CC1,17%,-17%,10µM*,-16%,?,-2%
Cc1cccc(N=c2c([N+](=O)[O-])nn(-c3ccc(Cl)cc3)n2O)c1,?,-8%,-60%,0%,-19%,-8%
O=C(NC12CC3CC(CC(C3)C1)C2)N1CCN(c2ccccc2)CC1,?,-8%,-6%,-12%,375%,-5%
CCCNC(=O)c1nnsc1S(=O)(=O)c1ccc(Cl)cc1,0%,0.32µM*,-35%,-9%,7%,-33%
N#CCc1nc2c3c4c(sc3ncn2n1)CCCC4,.,6%,-12%,-7%,10µM*,-5%
CCOc1ccc(CCNC(=O)C2CCN(S(=O)(=O)N3CC(C)CC(C)C3)CC2)cc1OCC (centres undefined),-19%,-1%,20%,1%,-12%,-7%
COC(=O)CNC(=O)COC(=O)c1ccc(OC)c([N+](=O)[O-])c1,6%,5%,-20%,-7%,21%,13%
CCC1CCc2sc(C(=O)NCC(c3ccc(OC)cc3)N3CCOCC3)cc2C1 (centres undefined),12µM*,-3%,262%,?,?,-4%
Cc1cc2c(cc1S(=O)(=O)CCC(=O)N1CCCCC1C)OCC(=O)N2 (centres undefined),.,-5%,.,10%,.,.
